Experiments:
Type in all cases: functional
[1] = molecular target: Solute carrier family 2, facilitated glucose transporter member 1 (Homo sapiens) (UniProt P11166); experiment: ST_JUDE_LEISH: Cytotoxicity at 2uM final concentration against transgenic Leishmania Mexicana promastigotes LmGLUT1 that are glucose transport deficient and complemented with the human glucose transporter GLUT1. Activity is measured by DNA content using SYBR green in vitro
[2] = molecular target: Hexose transporter 1 (Plasmodium falciparum) (UniProt O97467); experiment: ST_JUDE_LEISH: Cytotoxicity at 2uM final concentration against transgenic Leishmania Mexicana promastigotes LmPfHT that are glucose transport deficient and complemented with the Plasmodium falciparum hexose transporter. Activity is measured by DNA content using SYBR green in vitro
[3] = molecular target: Glucose transporter (Leishmania mexicana) (UniProt O61059); experiment: ST_JUDE_LEISH: Cytotoxicity at 2uM final concentration against transgenic Leishmania Mexicana promastigotes LmGT2 that are glucose transport deficient and complemented with the L. Mexicana glucose transporter 2. Activity is measured by DNA content using SYBR green in vitro

Chain of Solute carrier family 2, facilitated glucose transporter member 1 (Homo sapiens) (P11166 whole entry): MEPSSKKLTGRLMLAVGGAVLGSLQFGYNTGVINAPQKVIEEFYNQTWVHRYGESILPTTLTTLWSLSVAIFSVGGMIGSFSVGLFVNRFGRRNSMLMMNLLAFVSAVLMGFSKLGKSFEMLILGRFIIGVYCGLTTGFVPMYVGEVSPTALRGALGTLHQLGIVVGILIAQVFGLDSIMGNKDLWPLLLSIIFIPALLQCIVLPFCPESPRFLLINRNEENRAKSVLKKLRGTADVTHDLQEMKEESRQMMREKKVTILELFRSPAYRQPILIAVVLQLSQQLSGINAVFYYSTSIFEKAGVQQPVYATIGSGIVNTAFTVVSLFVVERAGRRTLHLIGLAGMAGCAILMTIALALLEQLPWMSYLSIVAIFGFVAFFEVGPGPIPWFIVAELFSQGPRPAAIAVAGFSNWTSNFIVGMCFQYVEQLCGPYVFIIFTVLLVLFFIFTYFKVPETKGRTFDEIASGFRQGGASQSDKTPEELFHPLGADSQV

Row | SMILES | inhibition [1] | inhibition [2] | inhibition [3]
1 | O=C(/C=C/C=C/c1ccccc1)NCCCCCN1CCC(c2c[nH]c3ccccc23)CC1 | 3.2% | 4.23% | 1.69%
2 | CS(=O)(=O)c1ccc(CCNCc2ccc(-c3cccc(-c4nc5ccccc5[nH]4)c3)cc2)cc1 | 1.41% | 0.65% | -0.73%
3 | C=CCc1cc(Cc2cnc(N)nc2N)c2ccc(C)nc2c1OC | 8.65% | 6.7% | 5.13%
4 | COc1cc(NC(=O)/C=C/c2cc3ccccc3n2C)ccc1OCCN(C(C)C)C(C)C | 4.23% | 4.39% | 3.12%
5 | Cc1nc(-c2cccc(NC(C)C(=O)Nc3cc(C(F)(F)F)ccc3N3CCOCC3)c2)cs1 (stereo not given) | 0.08% | 0.47% | 0.96%
6 | COc1ccc2nccc(NC(=O)C3(O)CCC(NCc4ccc5c(c4)NCCS5)CC3)c2n1 (stereo not given) | 15% | 22.5% | 7.11%
7 | C=CCc1cc(Br)ccc1OCCCOc1c(C)nc(N)nc1N | 73.6% | 76% | 57%
8 | CN(Cc1cccc(O)c1)C1CCN(c2cc(NC(=O)c3ccc(F)cc3)ccn2)C1 (stereo not given) | 1.94% | 2.9% | 3.61%
9 | COc1ccc(NC(=O)Nc2ccc(-c3ccc(-c4nc5ccccc5[nH]4)cc3)cc2)cc1 | 3.84% | 5.18% | 2.97%
10 | O=S(=O)(c1cc(Cl)c(Cl)cc1Cl)N1CCCCC(c2ccc(C(F)(F)F)cc2)=N1 | -0.66% | 0.43% | 0.91%
11 | CCCC(=O)Nc1ccc(Nc2nc(C)cc(N3CCCC3)n2)cc1 | 1.82% | 4.49% | -0.91%
12 | Cc1ccccc1CNC(=O)Nc1cccc(-c2csc(NC(=N)N)n2)c1 | 0.55% | 0.56% | 4.51%
13 | O=C(Nc1cccc(F)c1)c1ccc(C(=O)NC2CCN(CC3CCCCC3)C2)cc1 (stereo not given) | 11.1% | 9.73% | 8.76%
14 | COc1c(C2CCN(CCCCNC(=O)c3ccc(NC(=O)c4ccc(C#N)cc4)cc3)CC2)ccc2c1CCCC2 | 1.73% | 0.65% | 0.9%
15 | CCc1c(CCNCCCCCCNCc2ccc3c(c2CC)OCO3)ccc(OC)c1OC | 10.6% | 0.77% | 4.01%
16 | CC(C)(C)c1nn(-c2ccc(Cl)cc2)c2[nH]c(=O)c(CNCc3ccc4c(c3)OCO4)cc12 | 4.55% | 3.31% | 5.03%
17 | Nc1nc(N)c2c(Cl)c(N(Cc3ccccc3)Cc3ccccc3)ccc2n1 | 23.6% | 23.5% | 7.75%
18 | COc1ccc2ncc(F)c(CCN3CC(O)C(CNCc4ccc5oc(=O)ccc5c4)C3)c2n1 (stereo not given) | 8.17% | 6.29% | 5.19%
19 | N#Cc1cccc(-c2ccc(C(=O)Nc3ccc4c(c3)CCN(C3CCC3)CC4)cn2)c1 | 7.62% | 4.8% | 5.26%
20 | Cc1cc(Nc2cc(Cl)cc(Cl)c2)nc(N)n1 | 9.89% | 10.2% | 6.94%
21 | CC(C)c1ccc(NC(=O)NCCCC2CCCN(CCCCCNC(=O)/C=C/c3ccc(Cl)c(Cl)c3)C2)cc1 (stereo not given) | 1.47% | 2.49% | 5.08%
22 | CCNc1cc(C(=O)N[C@@H](Cc2ccccc2Cl)[C@H](O)CNC(C)CCCC(C)C)cc(N2CCCCS2(=O)=O)c1 (stereo not given in full) | -2.6% | 0.93% | -2.24%
23 | COc1ccc(N2C(N)=NC(N)=NC2(C)C)cc1 | 1.65% | 3.07% | 2.77%
24 | CCc1cc(NC2CCN(C)CC2)nc(Nc2ccc(C)cc2)n1 | 7.94% | 4.93% | -1.22%
25 | CCCC(N)C(=O)NC1CCN(c2c(F)c(N)c3c(=O)c(C(=O)O)cn4c3c2Oc2ccccc2-4)C1 (stereo not given) | 82.5% | 82.6% | 76.2%
26 | CCCn1c(Sc2ccc(C#N)c([N+](=O)[O-])c2)nnc1-c1cc(OC)cc(OC)c1 | 0.5% | 4.36% | 1.24%
27 | CCCCNCc1ccc(-c2nc(CN(CCCn3ccnc3)C(=O)Nc3ccc(CC)cc3)cs2)cc1 | 7.74% | 6.29% | 6.91%
28 | CC(C)NCc1cc(Nc2ccnc3cc(Cl)ccc23)ccc1O | 0.05% | 1.48% | 1.69%

Row | SMILES | inhibition [1] | inhibition [2] | inhibition [3]
29 | COc1ccc(OC)c2c1CC1NCC2c2c(OC)ccc(OC)c21 (stereo not given) | 2.86% | 2.69% | 0.54%
30 | O=C1c2ccc([N+](=O)[O-])cc2C(=O)N1c1ccc2[nH]ncc2c1 | 2.79% | 1.54% | 0.95%
31 | CN1CCN(CCCNCc2cccc(Nc3nccc(Nc4ccc(Oc5ccccc5)cc4)n3)c2)CC1 | 1.12% | 2.79% | 0.79%
32 | O=C(Nc1ccc(C(F)(F)F)cc1)c1ccc(S(=O)(=O)NC2CCN(CC3CCCCC3)C2)cc1 (stereo not given) | -3% | 1.05% | -3.85%
33 | Cn1nccc1C(=O)NCCNCc1ccc(-c2ccc(-c3nc4cc(C(F)(F)F)ccc4[nH]3)s2)cc1 | 0.47% | -0.52% | 0.87%
34 | COc1cc2ncnc(Nc3ccc(OCc4ccccc4)c(I)c3)c2cc1OC | 1.41% | 0.71% | 1.33%
35 | CCOC(=O)N1CCN(CCCNc2c3ccccc3nc3ccccc23)CC1 | 6.23% | 4.08% | 1.91%
36 | Cc1ccc(C)c(-n2c(SCC(=O)Nc3ccc(C(N)=O)cc3)nnc2-c2cccc(Cl)c2)c1 | 11.3% | 11.6% | 10.4%
37 | CC1=C(C(=O)Nc2ccc(Cl)cc2)C(c2ccncc2)n2nc(C(F)(F)F)nc2N1 (stereo not given) | 3.72% | 2.96% | -2.29%
38 | COc1ccc(NC(=O)c2ccc3cc4ccccc4cc3c2)cc1N1CCN(C)CC1 | 0.49% | -0.55% | 0.74%
39 | CCCC1CCNC(C(O)c2ccnc3ccc(OC)cc23)C1 (stereo not given) | 1.89% | 1.16% | 2.16%
40 | COc1ccc(NC(=O)C2c3ccccc3C(=O)N(C3CCCC3)C2c2cccs2)cc1 (stereo not given) | 5.7% | 4.78% | 5%
41 | [O-][s+]1nc(NCCCN(Cc2cccs2)c2ccccn2)c(NCc2ccccc2)n1 (stereo not given) | -1.34% | 0.68% | -1.82%
42 | CCc1cc2c(N)nc(N)nc2nc1-c1ccccc1 | 4.22% | 3.93% | 0.81%
43 | N=C(N)NN=Cc1cc([N+](=O)[O-])ccc1Sc1ccccc1CO | 1.08% | 1.61% | 0.68%
44 | C=CCOC(=O)N1CCC(CNCc2cccc(-c3cccc(-c4nc5cccc(C)c5[nH]4)c3)c2)C1 (stereo not given) | 3.47% | 1.88% | 7.29%
45 | Cc1ccc2[nH]c(C)cc(=NN=Cc3ccc(Cl)cc3)c2c1 | -0.11% | 0.61% | -1.26%
46 | CC(C)(C)c1ccccc1OCCCON1C(=N)N=C(N)NC1(C)C | 38% | 59.3% | 37.1%
47 | Nc1n[nH]c(-c2ccccc2Nc2ccnc3cc(-c4nccs4)ccc23)n1 | 1.03% | 0.07% | -0.15%
48 | N=C(N)NN=Cc1cc2ccccc2c2ccccc12 | 8.49% | 9.7% | 4.16%
49 | CC(CN(C)C)C(=O)Nc1cccc(-c2cccc(-c3nc4ccccc4[nH]3)c2)c1 (stereo not given) | -0.1% | -0.62% | 3.87%
50 | CCOc1ccccc1CCNC(C)Cc1ccc(C(=O)Nc2ccc(CC(C)NCCc3cccc(Cl)c3)cc2)cc1 (stereo not given) | 28% | 34.1% | 3.04%
51 | COc1cccc(Nc2nc(C)cc(NCc3ccc(-n4ccnc4)cc3)n2)c1 | 4.08% | 13.7% | 8.06%
52 | O=C(Nc1nccs1)c1sc2ccccc2c1O | 3.63% | 2.26% | 1.45%
53 | Nc1nccc2ccc(-c3ccc(Oc4ccccc4)cc3)cc12 | 14.9% | 15.8% | 12.2%
54 | COc1ccc2ncc(F)c(CCN3CC(O)C(CNCc4ccccc4)C3)c2n1 (stereo not given) | 7.65% | 5.1% | 4.78%
55 | CCn1c(-c2nonc2N)nc2c(-c3ccccc3)ncc(OCCCNCCCN3CCOCC3)c21 | 2.58% | 1.32% | 0.55%

— ChEMBL document CHEMBL3433997, “St. Jude Leishmania screening dataset” (2016)
